Test results: the supplement of paper PMC7411054
Counter-ions that a name gives are not always drawn.

Tests used:
Conditions in all cases: treatment time: 24 h
WPMY1-GM130-SQSTM1 [1] = assay: lowest phenotypically active concentration; higher = less potent
Summary of the method: (§1)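 The reporter lines, fifteen in total and built by gene editing in A549, HepG2 and WPMY1 cells, used BFP for segmentation alongside GFP and RFP/FusionRed markers. Each was treated at 0.3, 1, 3 or 9 µM for 24 h in four wells and then imaged live, with live-cell features normalised to solvent control wells. Deviation meant ≥3 of 4 wells beyond the 95th percentile of control Euclidean distances; reproducibility meant a median replicate Pearson correlation above the 95th percentile of non-replicates. Only conditions meeting both were scored as phenotypically active.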

A549-ACTB-RAB5A = assay: phenotypically active (imaging signature differs from DMSO and reproducible) at any of 0.3-9 uM (binary (1 = active, 0 = inactive)); higher = active
Summary of the method: as §1

A549-CANX-COX4 = assay: as above
Summary of the method: as §1

A549-GM130-SQSTM1 [2] = assay: as above
Summary of the method: as §1

A549-TP53BP1-CLTA = assay: as above
Summary of the method: as §1

A549-TUBA1B-RELA = assay: as above
Summary of the method: as §1

HepG2-ACTB-RAB5A = assay: as above
Summary of the method: as §1

HepG2-CANX-COX4 = assay: as above
Summary of the method: as §1

HepG2-GM130-SQSTM1 [3] = assay: as above
Summary of the method: as §1

HepG2-TP53BP1-CLTA = assay: as above
Summary of the method: as §1

HepG2-TUBA1B-RELA = assay: as above
Summary of the method: as §1

WPMY1-ACTB-RAB5A = assay: as above
Summary of the method: as §1

WPMY1-CANX-COX4 = assay: as above
Summary of the method: as §1

WPMY1-GM130-SQSTM1 [4] = assay: as above
Summary of the method: as §1

WPMY1-TP53BP1-CLTA = assay: as above
Summary of the method: as §1

WPMY1-TUBA1B-RELA = assay: as above
Summary of the method: as §1

HepG2-GM130-SQSTM1 [5] = assay: lowest phenotypically active concentration; higher = less potent
Summary of the method: as §1

A549-GM130-SQSTM1 [6] = assay: as above
Summary of the method: as §1

C[C@@H]1NCCc2cc(O)c(O)cc21 [Salsolinol hydrobromide]
inactive: phenotypically active (A549-ACTB-RAB5A) 0 | phenotypically active (A549-CANX-COX4) 0 | phenotypically active (A549-GM130-SQSTM1 [2]) 0 | phenotypically active (A549-TP53BP1-CLTA) 0 | phenotypically active (A549-TUBA1B-RELA) 0 | phenotypically active (HepG2-ACTB-RAB5A) 0 | phenotypically active (HepG2-CANX-COX4) 0 | phenotypically active (HepG2-GM130-SQSTM1 [3]) 0 | phenotypically active (HepG2-TP53BP1-CLTA) 0 | phenotypically active (HepG2-TUBA1B-RELA) 0 | phenotypically active (WPMY1-ACTB-RAB5A) 0 | phenotypically active (WPMY1-CANX-COX4) 0 | phenotypically active (WPMY1-TP53BP1-CLTA) 0 | phenotypically active (WPMY1-TUBA1B-RELA) 0
9 µM: lowest phenotypically active concentration (WPMY1-GM130-SQSTM1 [1])
active: phenotypically active (WPMY1-GM130-SQSTM1 [4]) 1

O=C1CCCN1CC#CCN1CCCC1 [Oxotremorine sesquifumarate]
inactive: phenotypically active (A549-CANX-COX4) 0 | phenotypically active (A549-TP53BP1-CLTA) 0 | phenotypically active (HepG2-ACTB-RAB5A) 0 | phenotypically active (HepG2-CANX-COX4) 0 | phenotypically active (HepG2-GM130-SQSTM1 [3]) 0 | phenotypically active (HepG2-TP53BP1-CLTA) 0 | phenotypically active (HepG2-TUBA1B-RELA) 0 | phenotypically active (WPMY1-ACTB-RAB5A) 0 | phenotypically active (WPMY1-CANX-COX4) 0 | phenotypically active (WPMY1-GM130-SQSTM1 [4]) 0 | phenotypically active (WPMY1-TP53BP1-CLTA) 0 | phenotypically active (WPMY1-TUBA1B-RELA) 0

N#Cc1c(Oc2cccc(OS(=O)(=O)CCCC(F)(F)F)c2)cccc1C(F)(F)F
active: phenotypically active (HepG2-GM130-SQSTM1 [3]) 1
inactive: phenotypically active (A549-ACTB-RAB5A) 0 | phenotypically active (A549-CANX-COX4) 0 | phenotypically active (A549-GM130-SQSTM1 [2]) 0 | phenotypically active (A549-TP53BP1-CLTA) 0 | phenotypically active (A549-TUBA1B-RELA) 0 | phenotypically active (HepG2-ACTB-RAB5A) 0 | phenotypically active (HepG2-CANX-COX4) 0 | phenotypically active (HepG2-TP53BP1-CLTA) 0 | phenotypically active (HepG2-TUBA1B-RELA) 0 | phenotypically active (WPMY1-ACTB-RAB5A) 0 | phenotypically active (WPMY1-CANX-COX4) 0 | phenotypically active (WPMY1-GM130-SQSTM1 [4]) 0 | phenotypically active (WPMY1-TP53BP1-CLTA) 0 | phenotypically active (WPMY1-TUBA1B-RELA) 0
9 µM: lowest phenotypically active concentration (HepG2-GM130-SQSTM1 [5])

CN1[C@@H]2CC[C@H]1C[C@@H](OC(=O)C(CO)c1ccccc1)C2 (stereo partly drawn) [Atropine sulfate monohydrate]
inactive: phenotypically active (A549-ACTB-RAB5A) 0 | phenotypically active (A549-CANX-COX4) 0 | phenotypically active (A549-GM130-SQSTM1 [2]) 0 | phenotypically active (A549-TUBA1B-RELA) 0 | phenotypically active (HepG2-ACTB-RAB5A) 0 | phenotypically active (HepG2-CANX-COX4) 0 | phenotypically active (HepG2-GM130-SQSTM1 [3]) 0 | phenotypically active (HepG2-TUBA1B-RELA) 0 | phenotypically active (WPMY1-ACTB-RAB5A) 0 | phenotypically active (WPMY1-CANX-COX4) 0 | phenotypically active (WPMY1-GM130-SQSTM1 [4]) 0 | phenotypically active (WPMY1-TUBA1B-RELA) 0

C[C@]1(C(=O)O)CCC[C@]2(C)c3cc(O)ccc3CC[C@@H]12 [Podocarpic acid]
inactive: phenotypically active (A549-CANX-COX4) 0 | phenotypically active (A549-TP53BP1-CLTA) 0 | phenotypically active (HepG2-ACTB-RAB5A) 0 | phenotypically active (HepG2-CANX-COX4) 0 | phenotypically active (HepG2-GM130-SQSTM1 [3]) 0 | phenotypically active (HepG2-TP53BP1-CLTA) 0 | phenotypically active (HepG2-TUBA1B-RELA) 0 | phenotypically active (WPMY1-ACTB-RAB5A) 0 | phenotypically active (WPMY1-CANX-COX4) 0 | phenotypically active (WPMY1-GM130-SQSTM1 [4]) 0 | phenotypically active (WPMY1-TP53BP1-CLTA) 0 | phenotypically active (WPMY1-TUBA1B-RELA) 0

Cc1c(C(=O)c2cccc3ccccc23)c2cccc3c2n1[C@H](CN1CCOCC1)CO3 [WIN 55,212-2 mesylate]
active: phenotypically active (A549-GM130-SQSTM1 [2]) 1 | phenotypically active (HepG2-GM130-SQSTM1 [3]) 1 | phenotypically active (WPMY1-ACTB-RAB5A) 1 | phenotypically active (WPMY1-CANX-COX4) 1 | phenotypically active (WPMY1-GM130-SQSTM1 [4]) 1 | phenotypically active (WPMY1-TP53BP1-CLTA) 1
inactive: phenotypically active (A549-ACTB-RAB5A) 0 | phenotypically active (A549-CANX-COX4) 0 | phenotypically active (A549-TP53BP1-CLTA) 0 | phenotypically active (A549-TUBA1B-RELA) 0 | phenotypically active (HepG2-ACTB-RAB5A) 0 | phenotypically active (HepG2-CANX-COX4) 0 | phenotypically active (HepG2-TP53BP1-CLTA) 0 | phenotypically active (HepG2-TUBA1B-RELA) 0 | phenotypically active (WPMY1-TUBA1B-RELA) 0
9 µM: lowest phenotypically active concentration (A549-GM130-SQSTM1 [6]) | lowest phenotypically active concentration (HepG2-GM130-SQSTM1 [5]) | lowest phenotypically active concentration (WPMY1-GM130-SQSTM1 [1])

CN1[C@@H]2CC[C@H]1C[C@@H](OC(=O)[C@H](CO)c1ccccc1)C2 [Hyoscyamine (L)]
inactive: phenotypically active (A549-ACTB-RAB5A) 0 | phenotypically active (A549-CANX-COX4) 0 | phenotypically active (A549-GM130-SQSTM1 [2]) 0 | phenotypically active (A549-TUBA1B-RELA) 0 | phenotypically active (HepG2-ACTB-RAB5A) 0 | phenotypically active (HepG2-CANX-COX4) 0 | phenotypically active (HepG2-GM130-SQSTM1 [3]) 0 | phenotypically active (HepG2-TUBA1B-RELA) 0 | phenotypically active (WPMY1-ACTB-RAB5A) 0 | phenotypically active (WPMY1-CANX-COX4) 0 | phenotypically active (WPMY1-GM130-SQSTM1 [4]) 0 | phenotypically active (WPMY1-TUBA1B-RELA) 0
